Assay outcomes as filed in PubChem.
LANA-H2B inh: blocks KSHV LANA binding to histone H2A/H2B; 320,000 compounds, 0.6% hits; inhibition, % (test concentration not listed); cell-free LANA-H2A/H2B peptide, fluorescence polarization; AID 2629; in the data active = inhibition mostly above about 10%, no sharp cut-off; inactive = mostly below about 6.7%
CTSL1 counter: cathepsin L1 inhibition, PFM18AAP counter-screen; recombinant F. hepatica cathepsin L1, Z-Leu-Arg-MCA fluorescence; inhibition, % at 5.96 µM; 300,000 compounds, 0.49% hits; AID 1906;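 active = inhibition above the mean of all tested compounds plus 3 SD, set per screening campaign, cut at about 17% in these data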
HDAC3 inhib: blocks human histone deacetylase 3; recombinant HDAC3, fluorogenic peptide/trypsin coupled, fluorescence; O15379; 320,000 compounds, 0.15% hits; inhibition, % at 8.3 µM; in the data active = inhibition above about 26%, passing the limit was not always enough; inconclusive = no clear call, values can overlap the other calls
HTR2A ag: activates the mouse 5-HT2A serotonin receptor; P35363; activation, % at 7.6 µM; AID 624169; CHO-K1 mHTR2A beta-arrestin complementation, luminescence; percent of 30 µM serotonin response; 360,000 compounds, 0.66% hits;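 active = activation above a run cutoff, the mean activation of all tested compounds plus 3 SD, cut at about 14% in these data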
Numbers stand for hits; 0 = inactive; ? = inconclusive; - = no result given; + = active, no number. Most compounds without a hit are left out; they make up all but 1.7% or so of the library.

SMILES	LANA-H2B inh	CTSL1 counter	HDAC3 inhib	HTR2A ag
Cc1nc(SCc2nc3ccc(C(F)(F)F)cc3[nH]2)c2oc3ccccc3c2n1	0	-	0	0
O=C(NC1CCCCC1)N1CCN(S(=O)(=O)c2ccc(F)cc2)CC1	16.9	0	0	0
CCOc1ccc(/C=C2\CCCc3c2nc2ccccc2c3C(=O)O)cc1OC	121	0	0	0
Cc1cc2oc(=O)cc(CN3CCN(Cc4ccccc4)CC3)c2cc1O	0	0	0	0
COc1ccc(C)cc1NC(=O)C1CCN(S(=O)(=O)c2cccc3cccnc23)CC1	-	0	-	0
COc1ccc(-c2ccc3c(c2)S(=O)(=O)c2cccc(C(=O)O)c2C3=O)cc1OC	0	-	0	0
COc1cc(NC(=O)CCl)ccc(=O)c1	-	-	-	0
CCOC(=O)C1=C(Cn2cnc3ccccc32)NC(=O)NC1c1cc(C)ccc1C (configuration not stated)	0	0	0	59
Cc1ccc2c(c1)cc(C(=O)NCc1ccccc1)n2C	0	0	0	0
O=C(CSc1nnc(-c2ccccc2Br)o1)N1CCOCC1	20	0	0	0
COC(=O)C1=C(C)N(c2ccc(F)cc2)C(=O)C1	0	0	0	0
COC(=O)c1[nH]c2ccc(F)cc2c1NC(=O)C1=COCCO1	11.5	0	0	0
Cc1ccc(C(=O)OCC(=O)c2c[nH]c3ccccc23)cc1NC(=O)c1ccco1	+	0	0	0
CC1=CC(=O)c2c(O)ccc(O)c2C1=O	17	18	0	-
NS(=O)(=O)c1ccc(Oc2ccc(S(N)(=O)=O)cc2)cc1	0	16.9	0	0
c1ccc(CN(CCN2CCOCC2)Cc2ccccc2)cc1	-	-	-	0
CCOC(=O)N1CCC(N2Cc3cccc(C(=O)NCc4ccccn4)c3C2=O)CC1	0	26.5	0	0
COc1cc(CNC[C@H]2O[C@@H](n3cc(C)c(=O)[nH]c3=O)C[C@@H]2O)ccc1OCc1cccc(Cl)c1	-	-	-	0
O=C(Cc1ccc(Br)cc1)NC1CCCc2ccccc21 (configuration not stated)	0	0	0	0
COc1cc2c(cc1NC(=O)COC(=O)CNC(=O)c1ccccc1)oc1ccccc12	0	24	0	0
O=C(CN1C(=O)C2C3C=CC(C3)C2C1=O)Nc1ccc2nccnc2c1 (configuration not stated)	0	20	0	0
CCOC(=O)c1c(CSC(=N)N)n(-c2ccc(Br)cc2)c2cc(Br)c(OC(C)=O)cc12	-	-	-	0
Cc1ccc(NC(=O)CN2CCCC2)cc1Br	0	0	0	0
COc1ccc(OCC(=O)Nc2ccc3c(c2)nc(CCn2ccccc2=O)n3C)cc1	0	0	0	0
CCN(CC)CCN(Cc1cc2cc3c(cc2[nH]c1=O)OCO3)C(=S)NCC(C)C	0	0	0	0
SMILES	LANA-H2B inh	CTSL1 counter	HDAC3 inhib	HTR2A ag
CCOC(=O)/C=C/[C@H]1CC(c2ccccc2)(c2ccccc2)CO1	0	-	0	0
Cc1ccccc1NC(=O)Cc1nc(COC(=O)CCC(=O)c2ccccc2)cs1	104	-	0	0
Cn1c(CSCc2ccccc2Cl)n[nH]c1=S	0	0	0	0
CN1c2ccccc2C(C)(C)C12C=Nc1c(ccc3ccccc13)O2 (configuration not stated)	0	21	0	0
CCNc1ccc2noc3c2c1C(=O)c1ccccc1-3	28	0	0	0
CCOc1ccccc1NC(=O)c1cccc(NC(=O)CC(c2ccccc2)c2ccccc2)c1	0	18	0	0
Cc1ccc(C2NC(=O)c3ccccc3N2)c(C)c1 (configuration not stated)	-	-	-	0
CCCCN(C(=O)CCCSc1nc2ccccc2[nH]1)c1c(N)n(Cc2ccccc2)c(=O)[nH]c1=O	0	0	0	0
C=C(C)c1cccc(C(C)(C)NC(=O)Nc2nncs2)c1	0	0	0	0
Cc1cccc(NS(=O)(=O)c2ccc(C)c(C(=O)NNC(=O)c3csc(N4CCOCC4)n3)c2)c1	-	-	-	0
Nc1ccc2c3c(cccc13)C(=O)N(c1ccccc1)C2=O	-	-	-	0
COc1cc(C2C=C(C34CC5CC(CC(C5)C3)C4)NC(=S)N2)cc(OC)c1OC (configuration not stated)	0	0	0	0
COC(=O)c1ccc(CSc2nc3ccc(Cl)cc3[nH]2)o1	0	0	0	0
CC1(OC(=O)C2CCCC2)C(=O)C=C2C=C(c3ccsc3)N(Cc3ccco3)C=C2C1=O (configuration not stated)	0	22.1	0	0
O=C(NC1CCCCCC1)C1CCN(S(=O)(=O)c2ccc(F)cc2)CC1	0	0	0	0
c1ccc2[nH]c3cc4ncnc4cc3nc2c1	26.4	0	0	0
